SMILES strings stand for the structures. About 83,000 compounds went through this panel and 20% of them were active in at least one assay; those are over-represented in the sample as a whole.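 Cell lines were cultured in 96-well plates, exposed to a single compound concentration, and assessed for percent growth 48 hours later.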 Unmarked numbers belong to inactive results. Calls of active or inactive are those of the source. The calls were made as follows: active = growth percent below 10; inactive = the rest.

Assay in all cases: NCI-60 one-dose screen, 48 h (100 = growth as untreated, 0 = no growth, -100 = all killed)
Settings in all cases: 10 µM unless noted

The subject of test [1] is DU-145 prostate.
Test [2] has as its system K-562 leukemia.
The test system of test [3] is MALME-3M melanoma.
In test [4] the test system is MDA-MB-231 breast.
Test [5] concerns RXF 393 renal.
In test [6] the test system is SF-268 CNS.
For test [7], the system named is SF-295 CNS.
Test [8] deals with SF-539 CNS.
Test [9] concerns UACC-257 melanoma.
Test [10] deals with M14 melanoma.

On to `O=C(Nc1nc2ccc(F)cc2s1)c1cccnc1Nc1ccc(Cl)cc1`, for which the growth was 44.3% in test [1]; 5.7% (active) in [2]; 3.74% (active) in [3]; 50.7% in test [4]; 59.8% in test [5]; 37.2% in test [6]. For the same molecule, the growth is 17.4% in test [7], 50.3% in test [8], 43% in [9] and 53.8% in [10].

With `COc1ccc(N2CCC(=O)NC2=S)cc1`, the growth in [1] was 115%; in test [2] it was 107%; in test [3], 110%; in test [4], 102%; in test [5] it was 109%; in test [6] it was 99.8%. The growth in [7] was 100%; in test [8] it was 99.4%; in test [9], 108%; in test [10], 98.7%.

With `Cc1ccc(C(C(N)=O)C(C(N)=O)c2ccccc2)cc1` (stereo not given), the growth in [1] was 111%; in test [2], 90.9%; in test [3], 129%; in test [4] it was 123%; in test [5], 104%; in [6], 104%. Moreover, the growth in [7] was 114%; in test [8], 119%; in [9], 102%; in [10], 108%.

As for `CN(C)c1ccc(/C=C/C(=O)c2ccc(-n3cc(CN4CCN(c5cc6c(cc5F)c(=O)c(C(=O)O)cn6C5CC5)CC4)nn3)cc2)cc1`, the growth is 51.7% in test [1]; 21.9% in test [2]; 89.2% in test [3]; 65.3% in test [4]; 45% in test [5]; 35.7% in test [6]. Moreover, the growth in test [7] was 81.2%; in test [8], 27.9%; in test [9], 88.3%; in [10], 60.9%.

Take `CCn1c(=S)sc2c(Nc3ccc(F)cc3)nc(-c3cccnc3)nc21`: the growth was 77.5% in test [1]; 77.1% in test [2]; 83.9% in test [3]; 75% in test [4]; 78.6% in [5]; 56.4% in test [6]. The growth in test [7] is 50.6%; in [8], 41.5%; in test [9], 78.9%; in test [10], 74.1%.

As to `COc1ccc2c(c1)c(-c1noc(C(=O)c3cn(C)c4ccc(Br)cc34)n1)cn2C`, the growth is 113% in test [1]; 88% in test [2]; 93.9% in [3]; 103% in [4]; 114% in [5]; 99.2% in [6]. Moreover, the growth in test [7] was 117%; in test [8], 101%; in test [9] it was 92.7%; in [10], 97%.

For `COc1ccc(-c2cc(-c3ccc(Cl)cc3)c(C#N)c(=O)n2CCCCC(=O)Nc2ccccc2N)cc1`, the growth in [1] was 59.9%; in test [2] it was 24.8%; in test [3], 59.3%; in test [4], 39.3%; in [5], 14.2%; in test [6] it was 65.5%. Also, the growth in test [7] is -14.5% (active); in test [8], 73.9%; in test [9] it was 44.7%; in [10] it was -7.3% (active).

With `CCOC(=O)c1nc(Nc2ccc(NC(=O)Nc3ccc(F)cc3)cc2)c2ccccc2n1`, the growth in test [1] was 108%; in test [2], 102%; in test [3], 92.6%; in [4], 95.9%; in test [5], 93.2%; in test [6], 98.3%. In addition, the growth in test [7] is 99.8%; in [8] it was 99.9%; in test [9], 103%; in test [10], 97%.

Consider `COc1cc(CNS(=O)(=O)c2ccc(C)cc2)ccc1OCc1cn(-c2ccc(Br)cc2)nn1`, for which the growth was 104% in test [1]; 94.3% in [2]; 104% in test [3]; 103% in [4]; 97.1% in test [5]; 93.8% in test [6]. The growth was 97.2% in [7], 107% in [8], 110% in test [9] and 106% in test [10].

In the case of `N#Cc1c(-c2ccccc2)cc(-c2ccccc2)n(CCCCCC(=O)Nc2ccccc2N)c1=O`, the growth is 72.6% in test [1]; 46.3% in test [2]; 76.8% in test [3]; 64.1% in [4]; 39% in test [5]; 64.3% in test [6]. Besides, the growth is 95.9% in test [7], 72.9% in test [8], 78.6% in [9] and 80.1% in [10].

Consider `C[C@]12CC[C@@H]3c4ccc(O)c([N+](=O)[O-])c4CC[C@H]3[C@@H]1CCC2=O`, for which the growth in [1] is 117%; in test [2], 96.7%; in test [3] it was 98.5%; in [4] it was 91.4%; in [5], 97%; in [6] it was 66.7%. In addition, the growth in test [7] is 98.7%; in test [8] it was 98.2%; in test [9], 106%; in test [10], 102%.

As for `O=C1/C(=C/c2ccc(F)cc2)COc2ccc(O)cc21`, the growth in test [1] was 96.5%; in [2], 4.82% (active); in [3], 85.6%; in test [4] it was 97.2%; in test [5], 104%; in [6] it was 90%. Moreover, the growth in test [7] is 104%; in [8], 87.2%; in [9], 107%; in [10] it was 88.1%.

As to `O=C(NCCCCNC(=O)OCc1ccc2c(Cl)cc(Cl)c(O)c2n1)OCc1ccc2c(Cl)cc(Cl)c(O)c2n1`, the growth in [1] was 1.77% (active); in [2], 11.6%; in test [3], 43%; in [4] it was 25.1%; in test [5], 27%; in test [6], 31.3%. Besides, the growth in test [7] is 22.8%; in [8], -13.7% (active); in test [9], 23.8%; in [10], 12.4%.

The record behind these values is PubChem BioAssay (NCI).
